According to publication PMC5540273 (PLoS ONE, 2017):

Assays:
Details in all cases: concentration: 1 μM, replicates: in singlicate; n = 1
DDR2 = test system: DDR2
DLK = test system: T1, DLK
T1 construct: gene MAP3K12

DMPK2 = test system: T2, DMPK2
T2 construct: gene CDC42BPG

DMPK = test system: DMPK
DRAK1 = test system: T3, DRAK1
T3 construct: gene STK17A

DRAK2 = test system: T4, DRAK2
T4 construct: gene STK17B

DYRK1A = test system: DYRK1A
DYRK1B = test system: DYRK1B
DYRK2 = test system: DYRK2
EGFR = test system: EGFR
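Also: KINOMEscan kinase panel screen.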

SMILES | %Inh (DDR2) | %Inh (DLK) | %Inh (DMPK2) | %Inh (DMPK) | %Inh (DRAK1) | %Inh (DRAK2) | %Inh (DYRK1A) | %Inh (DYRK1B) | %Inh (DYRK2) | %Inh (EGFR)
CCCc1ccc(S(=O)(=O)NC2CCN(c3ccnc(Nc4ccc(OC)cc4)n3)C2)cc1 (stereo not shown) [GSK1379737] | 34% | 28% | 94.7% | 0% | 0% | 0% | 19% | 8% | 0% | 32%
O=C(Nc1ccccc1)Nc1ccc(Oc2ccc3nccn3n2)cc1 | 100% | 18% | 0% | 6% | 0% | 0% | 0% | 30% | 70% | 23%
O=C(CCO)NCCn1ccc2ncnc(Nc3ccc(Oc4cccc(C(F)(F)F)c4)c(Cl)c3)c21 | 0% | 0% | 0% | 0% | 0% | 0% | 0% | 12% | 0% | 100%
CCc1nc(-c2cccc(C)c2)c(-c2ccnc(NC(=O)c3ccccc3)c2)s1 | 1% | 6% | 8% | 0% | 0% | 0% | 18% | 50% | 10% | 24%
Cl.O=S(=O)(c1cccc(F)c1)c1ccc(Nc2ncnc3cc(Br)sc23)cc1Cl [GSK306886] | 0% | 0% | 15% | 0% | 9% | 0% | 7% | 0% | 14% | 99.2%
CNc1nccc(-c2c(-c3ccc(F)cc3)ncn2CCCN2CCOCC2)n1 [SB-222516] | 0% | 1% | 93% | 7% | 12% | 15% | 6% | 48% | 15% | 10%
Cc1cccc(-c2nc(Nc3ccc4[nH]nnc4c3)c3ccccc3n2)n1 [GW867587] | 37% | 0% | 0% | 0% | 0% | 0% | 0% | 0% | 26% | 0%
COc1cc2c(Nc3cccc(NC(=O)c4ccccc4)c3)ncnc2cc1OCCCN1CCOCC1 [GSK223810] | 16% | 13% | 0% | 0% | 11% | 0% | 0% | 15% | 33% | 87%
FC(F)(F)c1cc(Nc2nccc(-c3c(-c4ccc(Cl)cc4)nn4ncccc34)n2)ccc1Cl [GW829351] | 30% | 0% | 19% | 0% | 0% | 0% | 0% | 0% | 0% | 24%
Fc1ccc(-c2ncn(CCCNCc3ccccc3)c2-c2ccncc2)cc1 | 3% | 0% | 55% | 3% | 0% | 0% | 22% | 22% | 10% | 17%
